# Reference: the supplement of paper PMC12494721
# Counter-ions that a name gives are not always drawn.
# What was measured:
# Settings in all cases: 20 µM; incubation time: 27 h, anaerobic, 37 °C;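 for the amine columns active = adjusted P below 0.05 in both replicates with a change the same way and a mean fold change under 0.8 or over 1.25; inactive = the rest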
# [1] = test system: Clostridium sporogenes DSM 1664; experiment: growth (OD595) fold change vs plate DMSO controls (fold change (ratio)); higher = more growth
# In short: (§1)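 Each value is the mean of 2 biological replicates, and fold changes above 1.5 were set to NA. The underlying readings were taken at 595 nm from shaken anaerobic mGAM cultures in 96-well plates after 27 h at 37 °C. They were blank-subtracted, corrected for compound background using 20 µM compound solutions in water, and converted to OD with a calibration factor of 5. Growth is the fold change relative to the median of the plate DMSO controls.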
# Escherichia coli IAI1 [2] = experiment: as above
# In short: as §1
# [3] = test system: Klebsiella aerogenes DSM 30053; experiment: as above
# In short: as §1
# [4] = test system: Ruminococcus gnavus DSM 108212; experiment: as above
# In short: as §1
# [5] = test system: Klebsiella aerogenes DSM 30053; experiment: fold change of Histamine concentration vs plate DMSO controls (fold change (ratio)); higher = more amine produced, active = hit call of the paper (significant change in both replicates, either direction)
# In short: (§2)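 Amine values are fold changes relative to DMSO-only wells on the same plate. They derive from 27 h, 37 °C anaerobic mGAM cultures of four gut bacterial strains in 80 µL wells, dosed at 20 µM final, or 50 µM final for sweeteners. Extraction of the whole culture, LC–triple-quadrupole MS in dynamic MRM mode, external calibration curves and within-batch drift correction were used, with 2 biological replicates averaged.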
# [6] = test system: Clostridium sporogenes DSM 1664; experiment: fold change of Tryptamine concentration vs plate DMSO controls (fold change (ratio)); higher = more amine produced, active = hit call of the paper (significant change in both replicates, either direction)
# In short: as §2
# [7] = test system: Ruminococcus gnavus DSM 108212; experiment: as above
# In short: as §2
# Escherichia coli IAI1 [8] = experiment: fold change of Putrescine concentration vs plate DMSO controls (fold change (ratio)); higher = more amine produced, active = hit call of the paper (significant change in both replicates, either direction)
# In short: as §2
# [9] = test system: Klebsiella aerogenes DSM 30053; experiment: as above
# In short: as §2
# Escherichia coli IAI1 [10] = experiment: fold change of Cadaverine concentration vs plate DMSO controls (fold change (ratio)); higher = more amine produced, active = hit call of the paper (significant change in both replicates, either direction)
# In short: as §2
# [11] = test system: Klebsiella aerogenes DSM 30053; experiment: as above
# In short: as §2
# [12] = test system: Ruminococcus gnavus DSM 108212; experiment: fold change of 2-Phenylethylamine concentration vs plate DMSO controls (fold change (ratio)); higher = more amine produced, active = hit call of the paper (significant change in both replicates, either direction)
# In short: as §2
Compound,growth [1],growth (Escherichia coli IAI1 [2]),growth [3],growth [4],fold change of Histamine concentration [5],fold change of Tryptamine concentration [6],fold change of Tryptamine concentration [7],fold change of Putrescine concentration (Escherichia coli IAI1 [8]),fold change of Putrescine concentration [9],fold change of Cadaverine concentration (Escherichia coli IAI1 [10]),fold change of Cadaverine concentration [11],fold change of 2-Phenylethylamine concentration [12]
CC(C)C[C@H]1C(=O)N2CCC[C@H]2[C@]2(O)O[C@](NC(=O)[C@@H]3C=C4c5cccc6[nH]c(Br)c(c56)C[C@H]4N(C)C3)(C(C)C)C(=O)N12 [Bromocryptine mesylate],1.19,1.05,1.11,1.06,0.914 (inactive),0.868 (inactive),1.03 (inactive),1.03 (inactive),0.98 (inactive),1.04 (inactive),1.01 (inactive),1 (inactive)
CCCN(CCOc1c(Cl)cc(Cl)cc1Cl)C(=O)n1ccnc1,1.07,0.976,1.01,0.951,1.02 (inactive),1.05 (inactive),1.02 (inactive),1 (inactive),1.01 (inactive),1.02 (inactive),0.998 (inactive),1.04 (inactive)
C=CCC1(CC(C)C)C(=O)NC(=O)NC1=O [Butalbital],1.07,1.04,0.966,0.589,1.01 (inactive),1 (inactive),1 (inactive),0.995 (inactive),1.01 (inactive),1.02 (inactive),0.997 (inactive),1 (inactive)
CCC(=O)O[C@@](Cc1ccccc1)(c1ccccc1)[C@@H](C)CN(C)C [Levopropoxyphene napsylate],1.06,1.03,1.05,1.18,0.942 (inactive),1.04 (inactive),1.01 (inactive),1.03 (inactive),1 (inactive),1.03 (inactive),1.01 (inactive),1.03 (inactive)
CC1(C)C(C=C(Cl)Cl)C1C(=O)OC(C#N)c1ccc(F)c(Oc2ccccc2)c1 (mixture of isomers),0.877,1.01,0.965,1,1.09 (inactive),0.985 (inactive),0.996 (inactive),0.971 (inactive),1.03 (inactive),1.09 (inactive),1.02 (inactive),1.02 (inactive)
Oc1ccc(C(c2ccc(O)cc2)(C(F)(F)F)C(F)(F)F)cc1 [Bisphenol AF],1.04,1.07,0.956,0.983,1.08 (inactive),0.718 (inactive),0.717 (active),1.01 (inactive),0.989 (inactive),1.03 (inactive),0.99 (inactive),0.723 (inactive)
N#Cc1sc2c(=O)c3ccccc3c(=O)c=2sc1C#N,1.14,1.02,0.963,1.01,0.994 (inactive),0.877 (inactive),0.906 (inactive),1.02 (inactive),1.01 (inactive),1.02 (inactive),0.992 (inactive),0.827 (inactive)
C[C@]12CC[C@H]3[C@@H](CCC4=CC(=O)CC[C@@H]43)[C@@H]1CC[C@@H]2O [Nandrolone],1.11,1.06,1.02,1.01,0.993 (inactive),1.01 (inactive),1.02 (inactive),1.04 (inactive),1 (inactive),1 (inactive),0.999 (inactive),1.03 (inactive)
Oc1ccc(Cl)cc1Cc1cc(Cl)ccc1O [Dichlorophen],0.903,0.835,0.919,0.819,1.13 (inactive),0.732 (inactive),0.561 (active),1.21 (inactive),0.97 (inactive),1.66 (active),0.975 (inactive),0.635 (inactive)
COC(=O)N(C(=O)N1CO[C@@]2(C(=O)OC)Cc3cc(Cl)ccc3C2=N1)c1ccc(OC(F)(F)F)cc1,1.15,0.998,0.992,0.903,0.975 (inactive),1.03 (inactive),1.03 (inactive),0.945 (inactive),0.915 (inactive),0.907 (inactive),1.03 (inactive),0.986 (inactive)
CCC(=O)Nc1ccc(Cl)c(Cl)c1,0.942,0.949,0.942,1.01,1.11 (inactive),0.963 (inactive),1.02 (inactive),1.01 (inactive),0.863 (inactive),0.929 (inactive),1.16 (inactive),1.13 (inactive)
CC(C)N1C(=O)c2ccccc2NS1(=O)=O,1.02,1.03,0.992,1.17,0.978 (inactive),0.976 (inactive),0.99 (inactive),0.969 (inactive),0.979 (inactive),0.979 (inactive),0.987 (inactive),1.03 (inactive)
CC1(C)[C@H](/C=C(\Cl)C(F)(F)F)[C@@H]1C(=O)OC(C#N)c1cccc(Oc2ccccc2)c1 (stereo partly drawn),0.953,0.991,0.981,0.999,0.987 (inactive),0.918 (inactive),1.03 (inactive),0.976 (inactive),0.987 (inactive),1.02 (inactive),0.995 (inactive),1.08 (inactive)
COc1ccccc1N [o-Anisidine],1.07,1.04,0.996,1.01,1.03 (inactive),1.08 (inactive),1 (inactive),1 (inactive),0.983 (inactive),0.947 (inactive),0.997 (inactive),1.01 (inactive)
